From PubChem BioAssay AID504840 (Johns Hopkins Ion Channel Center, 2011)
Out of some 1,500 compounds screened, about 890 (59%) were called active.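 Rule for the calls: active = inhibition of the choline-evoked signal at any tested dose together with a fitted dose-response curve; inactive = no inhibition at any dose or no curve.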 The set was probably picked from earlier hits. Not all results are given here. Entries with a potency or affinity are not part of this list.

target: High affinity choline transporter 1 (Homo sapiens) (UniProt Q9GZV3); experiment: CHT inhibitors, dose response, cell-based, 5-point CRC, membrane potential dye (AID 504840); conditions: HEK293-CHT, choline-induced depolarization, CHT with LV-to-AA double alanine mutation; series mostly up to 37 µM
Sequence (Q9GZV3 whole entry, looked up): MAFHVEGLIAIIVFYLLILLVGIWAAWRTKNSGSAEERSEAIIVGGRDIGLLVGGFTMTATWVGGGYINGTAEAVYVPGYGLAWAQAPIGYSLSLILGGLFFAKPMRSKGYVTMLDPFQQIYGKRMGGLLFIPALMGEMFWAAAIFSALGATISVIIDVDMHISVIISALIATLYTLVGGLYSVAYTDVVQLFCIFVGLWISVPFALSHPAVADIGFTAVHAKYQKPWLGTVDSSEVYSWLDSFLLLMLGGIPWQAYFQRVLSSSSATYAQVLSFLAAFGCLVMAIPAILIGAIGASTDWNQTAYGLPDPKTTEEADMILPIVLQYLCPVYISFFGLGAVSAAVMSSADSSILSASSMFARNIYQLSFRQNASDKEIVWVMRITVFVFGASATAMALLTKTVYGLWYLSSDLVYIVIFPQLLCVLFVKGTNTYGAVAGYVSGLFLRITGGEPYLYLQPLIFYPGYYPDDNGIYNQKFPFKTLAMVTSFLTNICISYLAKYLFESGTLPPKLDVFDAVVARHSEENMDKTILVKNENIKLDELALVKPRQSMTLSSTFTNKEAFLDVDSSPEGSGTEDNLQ

outcome, inactive:
C/C(=N\NC(=O)c1ccccc1O)C1C(=O)c2ccccc2C1=O
COC(=O)C1CN(C(=O)C(C)Oc2ccccc2Cl)c2ccccc2O1 (stereo unspecified)
CC(NC(=O)Cn1nc(-c2ccccc2)c2ccccc2c1=O)c1ccccc1 (stereo unspecified)
O=c1c2cc(Br)ccc2nc(-c2cccc(C(F)(F)F)c2)n1O
CCn1c(SCC(=O)N=Nc2c(O)[nH]c3ccccc23)nc2ccccc21
OC(CNCC#Cc1ccccc1)c1ccccc1 (stereo unspecified)
O=C(C1CCCN(c2ncnc3c2nc2n3CCCCC2)C1)N1CCN(c2cccc(Cl)c2)CC1 (stereo unspecified)
COc1ccc(Cl)cc1NC(=O)C1CCCN(c2ncnc3c2nc2n3CCCCC2)C1 (stereo unspecified)
Cc1ccc(N2CCN(C(=O)C3CCCN(c4ncnc5c4nc4n5CCCCC4)C3)CC2)c(C)c1 (stereo unspecified)
O=C(Nc1cc(F)ccc1F)C1CCCN(c2ncnc3c2nc2n3CCCCC2)C1 (stereo unspecified)
O=C(c1cccs1)C1C(c2ccc(Br)cc2)NC(=S)NC1(O)C(F)(F)F (stereo unspecified)
COc1ccc(Cl)c2sc(N(CCN(C)C)C(=O)c3ccc4c(c3)OCCO4)nc12
Cc1[nH]n(-c2ccccc2)c(=O)c1N=Nc1c(O)cc(S(=O)(=O)N(C)C)c2ccccc12
COc1cccc(N2CCN(c3ncnc4c3[nH]c3ccc(F)cc34)CC2C)c1 (stereo unspecified)
COCCNc1c2c(nc3c(-c4ccccc4)c(C)nn13)CCCC2
CN1CCN(Cc2ccc(Sc3ccc(Cl)cc3)c([N+](=O)[O-])c2)CC1
CCOC(=O)N1CCN(C(=O)CCCn2c(=S)[nH]c3ccc(Br)cc3c2=O)CC1
CC1=NN(C(=O)c2ccc(Br)cc2)C(O)(C(F)(F)OC(F)(F)F)C1 (stereo unspecified)
O=C(Nc1ccccc1O)c1ccccc1O
CCc1nc(NCc2ccccn2)c2oc3ccccc3c2n1
O=C1c2ccccc2C(=O)c2c(Nc3ccc(CCO)cc3)ccc(O)c21
COc1cc(C(CCN2CCCC(C)C2)c2c(OC)cc(OC)c3c(-c4ccccc4)cc(=O)oc23)cc(OC)c1OC (stereo unspecified)
O=C(CCCSc1nc2ccccc2[nH]1)N1CCN(c2ccccc2)CC1
Cc1cc(C)nc(SCc2cc(=O)c(OC(=O)c3ccc(S(=O)(=O)N4CCCC4)cc3)co2)n1
CN1CCN(c2ccc(S(=O)(=O)N3CCCCC3)cc2NC(=O)CSCc2ccccc2)CC1
CC(C)[C@H](NC(=O)c1ccccc1)C(=O)OCC(=O)c1ccc2c(c1)NC(=O)CO2
O=C(CCl)N(c1ccc(Cl)cc1)c1c[nH]c2ccccc12
O=C(Nc1cc([N+](=O)[O-])ccc1O)c1cccc([N+](=O)[O-])c1
Oc1ccc(-c2nc(-c3ccc(O)c(O)c3)cs2)cc1
Cc1cccc2sc(N(CCCN(C)C)C(=O)c3ccc(Cl)s3)nc12
Cc1oc(C(=O)O)cc1COc1ccc2c3c(c(=O)oc2c1C)CCC3
O=[N+]([O-])c1ccc(O)c(/C=N/NC2=NS(=O)(=O)c3ccccc32)c1
O=c1c2cc(NC(=S)NC3CCCCC3)ccc2nc2n1CCCCC2
c1cc(Nc2ncnc3sccc23)cc(-c2nnc3n2CCCCC3)c1
CCCn1c(=O)c2c(nc3n2CCCN3CCc2ccc(OC)c(OC)c2)n(C)c1=O
O=C(NNc1ccc(C(F)(F)F)cc1[N+](=O)[O-])c1ccc(NS(=O)(=O)c2ccc(F)cc2)cc1
O=C(NNc1nc(-c2ccccc2)cs1)c1ccc(F)cc1
O=C(NCc1nc(-c2ccccc2)cs1)c1ccccc1
C=CCNC(=O)c1onc(CSc2ccc(C(C)C)cc2)c1C(=O)O
CC(=O)C(Sc1nn(C)c(=S)s1)C(=O)Nc1ccccc1 (stereo unspecified)
CN1CCN(CCOCCOc2ccc(Br)cc2Cl)CC1
CCOc1cc(/C=C2\N=C(SC)SC2=O)cc([N+](=O)[O-])c1OC(C)=O
COC(=O)C(C)Sc1nc2c(c(=O)[nH]c(=O)n2C)n1CCC(C)C (stereo unspecified)
O=S(=O)(Nc1nc(-c2ccccc2)cs1)c1cccc(C(F)(F)F)c1
O=C(Nc1nc(-c2ccccc2)cs1)c1ccc(=O)[nH]c1
N#Cc1ccc(C2=NC(C(F)(F)F)(C(F)(F)F)c3c(n(Cc4ccco4)c(=O)[nH]c3=O)N2)cc1
O=C(Nc1ccc(S(=O)(=O)NC2=NCCCCC2)cc1)C1COc2ccccc2O1 (stereo unspecified)
O=C(CC1C(=O)NCCN1C(=O)Nc1ccccc1)Nc1cc(Cl)cc(Cl)c1 (stereo unspecified)
CCCCc1cc(=O)oc2cc(O)cc(O)c12
CN1CCN(CC(=O)Nc2nc(-c3c[nH]c4ccccc34)cs2)CC1
Nc1cc(N2CCCCCC2)c2nonc2c1[N+](=O)[O-]
O=C(NNc1ccc([N+](=O)[O-])cc1[N+](=O)[O-])c1ccco1
COc1ccc2c(c1)c(C(O)CN1CCC(Cc3ccccc3)CC1)c(C)n2C (stereo unspecified)
CC1(C)c2cc(Cl)ccc2-n2c1cc(O)c(-c1ccccc1)c2=O
CCOC(=O)c1c(CCl)nc2ccccc2c1C
CCCCCn1c(CCNC(=O)CCC)nc2ccccc21
Cc1occc1C(=O)NNS(=O)(=O)c1ccc([N+](=O)[O-])cc1
Cc1occc1C(=O)NNC(=S)NC(=O)COc1ccc(Cl)cc1Cl
O=C(O)c1ccccc1-c1ccccc1C(=O)Nc1ccc(-c2nc3cc(Cl)ccc3o2)cc1
Cc1cccc(N2CCN(C(=O)C3CCN(c4ncnc5c4nc4n5CCCCC4)CC3)CC2C)c1 (stereo unspecified)
CCC(Sc1nnc(-c2ccc(C)c(Cl)c2)n1CC)C(=O)Nc1nccs1 (stereo unspecified)
CCn1c(SCC(=O)c2ccccc2)nnc1-c1cccs1
Cc1c(O)ccc(/C(Cc2ccc3ccccc3n2)=N\N)c1O
C=CCNc1nc(SCC=C)nc2ccsc12
N#C/C(=C(/O)CCl)c1nc(-c2ccccc2)cs1
O=C(c1cccc(Oc2ccc([N+](=O)[O-])cc2Cl)c1)N1CCCCC1
COc1ccc(Nc2nc3ccccc3n2C)cc1
S=C(NCc1ccccn1)Nc1ccc(Cl)cc1Cl
O=C(Nc1ccc(Br)cc1Cl)Nn1cnnc1
COc1ccc(CN(C(=O)c2ccc3c(c2)OCCO3)C(C(=O)NC2CCCCC2)c2ccc3ncccc3c2)cc1 (stereo unspecified)
O=C(NCCc1ccc2c(c1)OCCO2)c1cc2ccccc2o1
O=C(NC1CCCCC1)C(c1ccc2ncccc2c1)N(Cc1ccc(F)cc1)C(=O)c1ccc2c(c1)OCCO2 (stereo unspecified)
COc1ccc(CN(C(=O)c2cccs2)C(C(=O)NC2CCCCC2)c2ccc3ncccc3c2)cc1 (stereo unspecified)
NC1=NC2(CCCCCC2)n2c(nc3ccccc32)N1
Cc1ccc(-c2csc3ncn(CC#N)c(=O)c23)cc1
CC1=C(C(=O)Nc2cccc(C(=O)NC3CCCC(C)C3C)c2)SCCO1 (stereo unspecified)
Cc1ccc(NNC(=O)c2cccs2)cc1Cl
Cc1ccc(Nc2cc(C(=O)NCCCN3CCOCC3)c3ccccc3n2)cc1C
CCNc1nc2[nH]c(=O)c3c(c2s1)OC(N)=C(C#N)C3c1ccc(C)cc1 (stereo unspecified)
Cc1noc(C)c1COC(=O)c1ccc(F)c(S(=O)(=O)N2CCCCC2)c1
CCc1nnc(NC(=O)c2cc(S(=O)(=O)N(CC)CC)ccc2Cl)s1
CC[N+]1(CC)CC2=Cc3c(ccc4ccccc34)CC2C1 (stereo unspecified)
O=C(CN1CCN(Cc2ccc(Cl)cc2)CC1)N1CCc2ccccc21
Cc1ccc(-c2noc(CNc3ccccc3)n2)cc1
CCc1ccc(NCc2nc(-c3ccccc3)no2)cc1
O=C(CCCN1C(=O)CSc2ncccc21)N1CCN(c2cccc(C(F)(F)F)c2)CC1
COC(=O)c1ccc(C(=O)N2CCCC(Nc3ccc(C(C)C)cc3)C2)nc1 (stereo unspecified)
CC(C)c1cc(C(=O)N2CCCC(CCC(=O)N3CCN(c4ccccn4)CC3)C2)no1 (stereo unspecified)
O=C(c1cc(COc2ccc(F)cc2Cl)on1)N1CCC(c2ccncc2)CC1
CCN(Cc1ccncc1)C(=O)c1cc(COc2c(C)cccc2C)on1
CC(C)n1cnc2c(N(C)c3cccc(Cl)c3)nc(N(CCO)CCO)nc21
N#C/C(=N\Nc1ccc(F)cc1)C(=O)C1CC1
N#C/C(=N\Nc1ccc([N+](=O)[O-])cc1)C(N)=S
CC(NC(=O)C1c2ccccc2Oc2ccccc21)C1CCCO1 (stereo unspecified)
CN(Cc1ccccc1)c1ccc(C(CC(N)=O)NC(=O)c2ccc(Br)cc2)cc1[N+](=O)[O-] (stereo unspecified)
O=C(O)c1ccc(N2C(=O)CSC2=S)cc1
O=C(CCC(=O)N1CCN(c2ccccc2F)CC1)N1CCN(c2ccc(F)cc2)CC1
Cc1ccc(Cl)cc1N1CCN(C(=O)Cc2c(C(=O)O)[nH]c3ccc(Cl)cc23)CC1
CCC(=O)Nc1cc(Cl)ccc1N1CCN(C(=O)CC)CC1
NC(N)=N/N=C/c1ccc(Cl)c(Cl)c1
O=C1OCCC1Sc1nc(-c2ccccc2)cs1 (stereo unspecified)
Cc1csc(C(C#N)C(=O)c2cc3ccccc3o2)n1 (stereo unspecified)
CC(C)n1c(=S)[nH]c2cc(C(F)(F)F)ccc21
CCCCNS(=O)(=O)c1ccc(NC(=O)c2c(-c3ccccc3Cl)noc2C)cc1
Cc1noc(NC(=O)c2c(-c3c(Cl)cccc3Cl)noc2C)c1[N+](=O)[O-]
Cc1cc(C)cc(OCC(O)CN2CCC(CN3C(=O)c4cccc5cccc(c45)C3=O)CC2)c1 (stereo unspecified)
